Sampled rows, rich in hits. Any-hit rate of the full collection: about 11%.
USP28 block: blocks human USP28 ubiquitin-rhodamine cleavage; Q96RU2; purified USP28, Ub-rhodamine cleavage fluorescence, 30 min; inhibition, % at 25 µM; actives 3% (n = 47,000)
Target sequence (Q96RU2 whole entry, looked up): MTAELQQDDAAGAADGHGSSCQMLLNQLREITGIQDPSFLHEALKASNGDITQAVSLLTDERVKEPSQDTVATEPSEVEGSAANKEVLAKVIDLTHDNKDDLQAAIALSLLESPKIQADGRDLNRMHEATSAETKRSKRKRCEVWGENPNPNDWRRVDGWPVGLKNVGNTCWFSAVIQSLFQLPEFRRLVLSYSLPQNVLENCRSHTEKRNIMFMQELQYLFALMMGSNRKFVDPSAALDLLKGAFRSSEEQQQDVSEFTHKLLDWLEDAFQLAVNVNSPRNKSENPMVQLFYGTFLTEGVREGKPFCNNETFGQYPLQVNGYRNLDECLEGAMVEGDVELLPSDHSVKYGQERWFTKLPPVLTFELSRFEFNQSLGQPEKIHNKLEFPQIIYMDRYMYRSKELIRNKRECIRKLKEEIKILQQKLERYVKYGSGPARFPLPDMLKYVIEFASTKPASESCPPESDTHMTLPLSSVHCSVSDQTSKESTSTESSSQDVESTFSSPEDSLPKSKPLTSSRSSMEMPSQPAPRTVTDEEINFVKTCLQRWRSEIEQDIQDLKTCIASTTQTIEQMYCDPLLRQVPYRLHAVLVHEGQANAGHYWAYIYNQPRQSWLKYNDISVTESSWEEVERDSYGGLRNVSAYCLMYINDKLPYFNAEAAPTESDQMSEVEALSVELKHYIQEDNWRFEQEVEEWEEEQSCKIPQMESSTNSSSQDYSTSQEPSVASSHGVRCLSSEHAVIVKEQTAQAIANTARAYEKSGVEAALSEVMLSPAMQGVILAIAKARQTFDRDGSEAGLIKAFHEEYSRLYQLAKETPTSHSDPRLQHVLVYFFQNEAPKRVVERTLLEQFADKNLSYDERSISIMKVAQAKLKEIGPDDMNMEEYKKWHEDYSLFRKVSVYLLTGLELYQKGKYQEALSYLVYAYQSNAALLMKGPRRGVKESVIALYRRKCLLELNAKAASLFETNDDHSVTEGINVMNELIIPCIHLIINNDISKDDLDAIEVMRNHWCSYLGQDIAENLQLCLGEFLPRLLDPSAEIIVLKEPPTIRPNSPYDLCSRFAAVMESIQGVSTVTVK
USP30 block: blocks human USP30 ubiquitin-rhodamine cleavage | Q70CQ3 | purified USP30, Ub-rhodamine cleavage fluorescence | inhibition, % at 25 µM | actives 5.3% (n = 47,000)
USP17 inh: blocks human USP17 ubiquitin-rhodamine cleavage; A8MUK1; purified USP17, Ub-rhodamine cleavage fluorescence, 3 h; inhibition, % at 50 µM; actives 6.5% (n = 47,000); AID 1645855
Hits are given with their value. No stated cut-off is given here; in the data, active means inhibition above about 30%; inactive means the rest.

Screening O=C1CCSc2ccccc2N1Cc1cccc(F)c1 returned USP28 block inactive, USP30 block inactive and USP17 inh inactive.
Screening Cc1nc2ccccn2c(=O)c1NC(=O)Cc1ccc(Cl)cc1 returned USP28 block inactive, USP30 block inactive and USP17 inh inactive.
For C[C@@H]1C(=O)OC2[C@H](O)C34[C@H]5C[C@@H](C(C)(C)C)C36[C@@H](OC(=O)[C@@H]6O)O[C@@]4(C(=O)O5)[C@]21O (stereo partly drawn) the results were USP28 block inactive, USP30 block inactive and USP17 inh inactive.
`N#Cc1cccc(NC(=O)N2CCCn3c(nc4ccccc43)C2)c1` gave USP28 block inactive, USP30 block inactive and USP17 inh inactive.
Screening N#Cc1cccc(S(=O)(=O)N2CCc3nc4ccccc4n3CC2)c1 returned USP28 block inactive, USP30 block 51.3 and USP17 inh 30.2.
For Cn1ccc2ccn(CC(=O)NC3CCCC3)c(=O)c21 the results were USP28 block inactive, USP30 block inactive and USP17 inh inactive.
`CCc1ccc(NC(=O)COc2ccc(-c3nc(CC)no3)cc2)cc1` gave USP28 block inactive, USP30 block inactive and USP17 inh inactive.
Cc1cc(CSc2ncccc2C(=O)Nc2ccnn2C2CCCCC2)no1 was read as USP28 block inactive, USP30 block inactive and USP17 inh inactive.
COc1ccc2cc(C(=O)NCc3ccccn3)[nH]c2c1 was read as USP28 block inactive, USP30 block inactive and USP17 inh inactive.
For Cc1cccc(NC(=O)N2CCC3(CC2)NC(=O)c2cc(F)ccc2N3C)c1 the results were USP28 block inactive, USP30 block inactive and USP17 inh inactive.
Screening CCn1c(=O)c2ccccc2n(Cc2nc(-c3ccc(OC)cc3)no2)c1=O returned USP28 block inactive, USP30 block inactive and USP17 inh 35.5.
CCCn1c(=O)c(-c2ccc(C(=O)NCc3ccc(OC)cc3)cc2)nc2cccnc21 was read as USP28 block inactive, USP30 block 32 and USP17 inh 87.
For COc1cccc(CN2CCCN(CC(=O)Nc3ccccc3)S2(=O)=O)c1 the results were USP28 block inactive, USP30 block inactive and USP17 inh inactive.
`CCC(=O)Nc1c(C)noc1/C=C\c1ccc(S(=O)(=O)Nc2ccc(F)cc2F)cc1` gave USP28 block inactive, USP30 block 46 and USP17 inh inactive.
CCOc1ccccc1NC(=O)CSc1nnc(Cc2cccn2C)n1-c1ccc(OC)cc1 was read as USP28 block inactive, USP30 block inactive and USP17 inh inactive.
Cc1cccc(OCC(=O)N(C)Cc2cc(=O)[nH]c3ccccc23)c1C was read as USP28 block inactive, USP30 block inactive and USP17 inh inactive.
For O=C(COC(=O)c1ccc2ncsc2c1)Nc1ccc(F)c(F)c1 the results were USP28 block inactive, USP30 block inactive and USP17 inh inactive.
Screening CC1CC1c1nnc(C2(c3ccc4c(c3)OCO4)CCOCC2)o1 (stereo not drawn) returned USP28 block inactive, USP30 block inactive and USP17 inh inactive.
`COc1ccc(S(=O)(=O)Nc2cccc(C(=O)Nc3cccc4nsnc34)c2)cc1` gave USP28 block inactive, USP30 block inactive and USP17 inh inactive.
`Fc1ccc(Nc2ncnc3c(-c4ccccc4)noc23)cc1` gave USP28 block inactive, USP30 block 46.0 and USP17 inh 43.7.
COc1cc2nc(CN3CCN(c4ccc(O)cc4)CC3)[nH]c(=O)c2cc1OC was read as USP28 block inactive, USP30 block inactive and USP17 inh 41.
For CCS(=O)(=O)N1CCC(c2nc(C)c3c(n2)N(Cc2ccc(F)cc2)C(=O)CC3)C1 (stereo not drawn) the results were USP28 block inactive, USP30 block inactive and USP17 inh inactive.
For COc1cc2c(=O)c(C(=O)c3ccc(F)cc3)cn(CC(=O)Nc3ccc4c(c3)OCCO4)c2cc1OC the results were USP28 block inactive, USP30 block inactive and USP17 inh 37.
`O=C(CCSc1nnnn1-c1ccccc1)Nc1cc(C(F)(F)F)ccc1Cl` gave USP28 block inactive, USP30 block inactive and USP17 inh 40.
Screening Cc1cccc(NC(=O)c2nnn(-c3ccccc3Cl)c2C)c1C returned USP28 block 39, USP30 block inactive and USP17 inh inactive.
For O=c1[nH]c2ccccc2cc1CN(Cc1ccco1)S(=O)(=O)c1ccc(F)cc1 the results were USP28 block 34, USP30 block 51 and USP17 inh 36.
Screening Cn1c(N)c(C(=O)CSc2nnc(COc3ccc(Cl)cc3)n2Cc2ccccc2)c(=O)n(C)c1=O returned USP28 block inactive, USP30 block inactive and USP17 inh inactive.
Screening CCCCNC(=O)c1cc2cn(C3CC3)cc2s1 returned USP28 block inactive, USP30 block inactive and USP17 inh 40.5.
For CC(=O)N1CCN(c2nccn2-c2cccc(Cl)c2)CC1 the results were USP28 block inactive, USP30 block inactive and USP17 inh inactive.
Screening Cc1ccc(NC(=O)Nc2cnn(-c3ncncc3N3CCOCC3)c2)cc1C returned USP28 block inactive, USP30 block inactive and USP17 inh inactive.
For CCCc1noc(-c2ccnc(-n3ncc(C(=O)N4CCCC4)c3C)c2)n1 the results were USP28 block inactive, USP30 block inactive and USP17 inh inactive.
`Cc1ccc2c(Nc3ccccc3)c(-c3nc(C4CC4)no3)cnc2n1` gave USP28 block 48, USP30 block inactive and USP17 inh inactive.
For CSc1nnc(COc2cccc3ccc(C)nc23)n1C the results were USP28 block inactive, USP30 block inactive and USP17 inh inactive.
For Cc1ccc(NC(=O)CCc2nnc(C(=O)Nc3ccccc3)s2)cc1C the results were USP28 block inactive, USP30 block inactive and USP17 inh 39.
CCCn1c(-c2ccccc2)nc2nc3ccccc3nc21 was read as USP28 block inactive, USP30 block inactive and USP17 inh inactive.
CC1(C)C2CCC1(CS(=O)(=O)Nc1ccc(C(N)=O)cc1)C(=O)C2 (stereo not drawn) was read as USP17 inh inactive.
`Cc1noc(C)c1S(=O)(=O)N1CCCC1c1ccnc(Nc2ccccn2)n1` (stereo not drawn) gave USP28 block inactive, USP30 block inactive and USP17 inh inactive.
O=C(COC(=O)C1(c2ccc(Cl)cc2)CCCC1)Nc1ccc2c(c1)OCO2 was read as USP28 block inactive, USP30 block 48 and USP17 inh inactive.
For Cc1nc(N2CCCC2)ncc1-c1cc(=O)[nH]c(N2CCc3ccccc3C2)n1 the results were USP28 block inactive, USP30 block inactive and USP17 inh 78.
Screening N#Cc1cccc(C(=O)NCC2(O)CCc3ccccc32)c1 (stereo not drawn) returned USP28 block inactive, USP30 block inactive and USP17 inh inactive.
`COc1cccc(-n2ccc(=O)c(-c3nc(-c4ccccc4Cl)no3)n2)c1` gave USP28 block 41 and USP30 block 66.
`Cc1nc(N(C)C)ncc1C(=O)N1CCC(c2c(C(N)=O)sc3ccccc23)C1` (stereo not drawn) gave USP28 block inactive, USP30 block inactive and USP17 inh inactive.

Bioassay records from PubChem.
